Test results: PubChem BioAssay (NCATS)
Records with an inconclusive call do not appear. Activity calls are given as the source filed them. Unless noted, the call rests on the fitted dose curve; in most records, active means well fitted curve in the direction sought with a large enough effect; inconclusive means small, poorly fitted or top-dose-only effect, or another doubt; inactive means no such curve, though single readings can be large; an effect the other way counts as inactive or inconclusive.

What was measured:
[1] = Cytotoxicity counterscreen for NFkB agonists and antagonists (AID 624476);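 further: cells exposed to compound for 48 hours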; further: potency means the concentration at half of the fitted maximal effect
[2] = qHTS Assay for Identification of Small Molecule Antagonists for NFkB Signaling Pathway. (AID 624479; calls by dose curve;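 further: pathway stimulated with TNF alpha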; further: potency means the concentration at half of the fitted maximal effect)
[3] = Cell Proliferation Assay against the TMD8 Cell Line (AID 651645); settings: TMD8 DLBCL cell line proliferation/viability; at 46.1 µM (top of the series) unless noted;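 further: cells exposed to compound for 48 h before reading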
Summary of the method: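 Luminescent ATP read-out (CellTiter-Glo, 15 min RT) after 48 h compound exposure of log-growing TMD8 cells at 37C; percent activity scaled between DMSO as 100% and 9.2 uM bortezomib final as 0%.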

[4] = Cell Proliferation Assay against the HBL1 Cell Line (AID 651646); settings: HBL1 DLBCL cells; at 46.1 µM (top of the series) unless noted;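 further: cells exposed to compound for 48 h before reading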
Summary of the method: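 CellTiter-Glo luminescence after 48 h compound exposure at 37C gives percent activity, with DMSO as 100% and 9.2 uM bortezomib final as 0%. Cells: 500 log-phase HBL1 per well, RPMI plus 5% FBS.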

| SMILES | Potency [1] | Potency [2] | viability (% of control) [3] [%] | viability, percent of control [4] [%] |
| --- | --- | --- | --- | --- |
| CC(=O)Nc1ccc([C@H](C)C(=O)Nc2ncc(C(C)C)s2)cc1 | 0.935 µM (active) | 0.335 µM (active) | -0.0002 | 33.5 |
| CO[C@H]1C=CC=C(C)C(=O)NC2=CC(=O)C(NCCN(C)C)=C(C[C@@H](C)C[C@H](OC)[C@@H](O)[C@@H](C)C=C(C)[C@@H]1OC(N)=O)C2=O | – | – | 3.74 | 4.29 |
| O=C1C(Cl)=C(NCCN2CCOCC2)C(=O)c2ncccc21 | 2.35 µM (active) | 2.11 µM (active) | 3.41 | 2.09 |
| O=C(O)CCC1CCC(c2cc(F)ccc2F)(S(=O)(=O)c2ccc(Cl)cc2)CC1 (configuration not stated) | inactive | inactive | 98.2 | 95.2 |
| COc1cc(N2CCC(N3CCN(C)CC3)CC2)ccc1Nc1ncc(Cl)c(Nc2ccccc2S(=O)(=O)C(C)C)n1 | 2.09 µM (active) | 11.9 µM (active) | 3.22 | 3.91 |
| CN(C)C1CCN(C(=O)c2ccc(NC(=O)Nc3nc(N4CCOCC4)nc(N4CCOCC4)n3)cc2)CC1 | 0.0743 µM (active) | inactive | 2.35 | 26.9 |
| CO[C@H]1C[C@@H]2CC[C@@H](C)[C@@](O)(O2)C(=O)C(=O)N2CCCC[C@@H]2C(=O)O[C@H]([C@H](C)C[C@@H]2CC[C@H](OCCO)[C@H](OC)C2)CC(=O)[C@H](C)C=C(C)[C@@H](O)[C@@H](OC)C(=O)[C@H](C)C[C@H](C)C=CC=CC=C1C | – | – | -0.307 | 9.54 |
| CC(=O)N(C)C1(c2ccccc2)CCN(CCC[C@]2(c3ccc(Cl)c(Cl)c3)CCCN(C(=O)c3ccccc3)C2)CC1 | 23.5 µM (active) | – | 1.74 | 1.69 |
| CCOc1ccc(Nc2nc(-c3c(C)nc4ccccn34)cs2)cc1 | – | – | 5.58 | 14.7 |
| CO[C@@H](C(=O)N1Cc2[nH]nc(NC(=O)c3ccc(N4CCN(C)CC4)cc3)c2C1)c1ccccc1 | inactive | – | 3.09 | – |
| COc1cc2ncnc(-n3nc(-c4ccccn4)nc3N)c2cc1OC | – | 1.88 µM (active) | 1.94 | 17.1 |
| O=c1cc(N2CCOCC2)oc2c(-c3cccc4c3sc3ccccc34)cccc12 | 18.7 µM (active) | 13.3 µM (active) | 2.51 | 2.43 |
| CC(C)(C)C(=O)Oc1ccc2c(c1)nc(NC(=O)c1cccc([N+](=O)[O-])c1)n2CCCO | inactive | 4.73 µM (active) | 0.179 | 16.8 |
| CC(C)(C)COc1ccc(-n2cc(C(=O)O)cn2)cc1C#N | inactive | inactive | 88.1 | 90.4 |
| N#Cc1ccc(NC(=O)Nc2ccccc2Br)c2n[nH]nc12 | inactive | inactive | 12.8 | 69.7 |
| CC(C)(C)c1cc(C(=O)O)c(NC(=O)Nc2ccc3[nH]ncc3c2)s1 | inactive | inactive | 99.7 | 100 |
| O=c1cc(CN2CCOCC2)occ1OCCCCCSc1ccnc2cc(C(F)(F)F)ccc12 | – | – | 6.87 | 20.4 |
| CN1CCN(CCOc2cc(OC3CCOCC3)c3c(Nc4c(Cl)ccc5c4OCO5)ncnc3c2)CC1 | – | – | 17.4 | 19.4 |
| CC(C)C(=O)Nc1ncc(-c2cc(C(F)F)nn2-c2c(Cl)cccc2Cl)s1 | inactive | 18.8 µM (active) | 9.91 | 14.4 |
| COc1cc(Nc2ncc(F)c(Nc3ccc4c(n3)NC(=O)C(C)(C)O4)n2)cc(OC)c1OC | 13.2 µM (active) | – | 17.5 | 56.6 |
| O=C(Nc1cc(Cl)cc2c1[nH]c1cnccc12)c1cccnc1 | inactive | 18.8 µM (active) | 1.73 | 32.9 |
| Cc1ccc(F)c(NC(=O)Nc2ccc(-c3cccc4[nH]nc(N)c34)cc2)c1 | – | 1.49 µM (active) | 4.9 | 8.04 |
| NC(CO)(CO)CCc1ccc(Sc2cccc(OCc3ccccc3)c2)cc1Cl | – | – | 0.474 | 1.28 |
| Clc1ccc(-c2nc3sccn3c2C=NOCc2ccc(Cl)c(Cl)c2)cc1 | – | inactive | 74.9 | 4.32 |
